# From PubChem BioAssay AID488821 (National Center for Advancing Translational Sciences (NCATS), 2010)
# Results filed as inconclusive are left out. Unmarked numbers belong to inactive results. Active and inactive are the calls of the source. Calls follow the shape of the dose curve; as a rule, active = well fitted inhibition curve with a large enough effect; inconclusive = small, poorly fitted or top-dose-only effect, or effect the other way; inactive = flat fitted curve, though single readings scatter.
# Experiment: Counterscreen Assay for Enhancers of SMN2 Splice Variant Expression: Modulation of SMN1 Expression for Further Probe SAR
# Conditions: HEK293 SMN1-luciferase reporter, luminescence, 30-36 h; series mostly up to 46.1 µM; activity change, negative = inhibition: at the top concentration
# From the text: NIH Chemical Genomics Center [NCGC] NIH Molecular Libraries Probe Production centers Network [MLPCN] MLPCN Grant: R03 MH084179-01 Assay Submitter (PI): Elliot Androphy NCGC Assay Overview: Spinal muscular atrophy (SMA) is caused by insufficient levels of the survival motor neuron protein SMN. The SMN locus on chromosome 5q13 contains two inverted copies of SMN called SMN1 and SMN2 which are 99% identical at the amino acid level. SMN1 is a fully functional protein and SMN2 skips exon 7 90% of the time. Skipping of exon 7 produces non-functional protein product. 10% of the SMN2 protein includes exon 7 and is fully functional. In the SMA disease state, mutations in the SMN1 locus are the cause of the disease state. Because only 10% of SMN2 is of the fully functional form, it is not sufficient to overcome the deficiency produced by the loss of the SMN1 product. A therapy that either increases the amount of SMN2 product made increases the inclusion of exon 7 has been proposed for the treatment of SMA. We have designed an assay to identify small molecules that can increase the amount of functional SMN2 product by appending a luciferase reporter gene after the native SMN2 gene, such that inclusion of exon 7 in the expressed product places the luciferase sequence in frame, thus generating functional luciferase enzyme. As a counterscreen for nonspecific modulators of expression, we have run compounds through a similar assay that measures expression of an SMN1-luciferase chimera.
# NCGC Assay Protocol Summary: This screen utilizes a luciferase reporter gene assay, combining the promoter with the major portion of the native SMN1 cDNA (exons 1 -7, intron 8 , exon 8 fused to luciferase) stably expressed in HEK293 cells. Compounds that increase luciferase signal presumably enhance expression of the functional SMN1 splice variant. Passaging media contained DMEM w/ glutamax (+phenol red) 10% FCS, 1x pen/strep, 200 ug/ml hygro, 1x sodium pyruvate. Assay media contained DMEM w/ glutamax (-phenol red) 10% FCS, 1x pen strep, 1x pyruvate Sequence, Parameter, Value, Description (1) Cells, 5 uL, 2000 cells/well, 1536 TC treated White solid bottom plate (2) Time, 10-12 hours, 37C 5% CO2 (3) Compound, 23 nl, MLSMR Library (4) Control Compound, 23 nL, Sodium butyrate st 4.5mM (final) conc (5) Time, 30-36 hours, 37C 5% CO2 (6) Reagent, 3 ul, One Glo (TM) from Promega (7) Time, 5-15 minutes, Room temp (8) Detector, Viewlux: luminescent read, 60 second integration, high speed 2x binning Keywords: Spinal muscular atrophy, SMA, SMN2, high throughput screening, MLSMR, MLPCN, NIH Roadmap, qHTS and NCGC
SMILES,Potency,"activity change, negative = inhibition"
CC(=O)N1CCN(c2nc(-c3ccc(Br)cc3)cs2)CC1,15.4 µM (active),
O=C(c1ccco1)N1CCN(c2nc(-c3ccc(Br)cc3)cs2)CC1,,-26.7%
CN(C)c1ccc(-c2csc(N3CCC(C(N)=O)CC3)n2)cc1,,-11.1%
N#CC1CCN(c2nc(-c3ccc(Br)cc3)cs2)CC1,,-22%
Cc1ccc(-c2ccnc(N3CCC(C(N)=O)CC3)n2)cc1,7.72 µM (active),
CC(=O)Nc1ccc(-c2csc(N3CCC(C(N)=O)CC3)n2)cc1,,17.6%
CS(=O)(=O)N1CCN(c2nc(-c3ccc(Br)cc3)cs2)CC1,,-18.3%
CN(C)c1cccc(-c2cc(N3CCC(C(N)=O)CC3)ncn2)c1,,-22.8%
CC(C)(C)c1ccc(-c2csc(N3CCC(C(N)=O)CC3)n2)cc1,,-21%
CC(=O)C1CCN(c2ncc(-c3ccc4c(c3)OCCCO4)s2)CC1,4.87 µM (active),
NC(=O)C1CCN(c2nc(-c3ccc([N+](=O)[O-])cc3)cs2)CC1,,-14.7%
NC(=O)C1CCN(c2ncc(Br)cn2)CC1,,9.17%
N#Cc1ccc(-c2csc(N3CCC(C(N)=O)CC3)n2)cc1,,-8.95%
NC(=O)C1CCN(c2ncc(Br)s2)CC1,,-5.62%
NC(=O)C1CCN(c2nc(-c3ccc(OC(F)(F)F)cc3)cs2)CC1,,5.89%
Brc1ccc(-c2csc(N3CCC(c4nn[nH]n4)CC3)n2)cc1,,-18.6%
Cc1ccc(-c2cnc(N3CCC(C(N)=O)CC3)s2)cc1,2.44 µM (active),
CN(C)c1cccc(-c2ccnc(N3CCC(C(N)=O)CC3)n2)c1,,-22%
Brc1ccc(-c2csc(N3CCNCC3)n2)cc1,30.7 µM (active),
c1c[nH]c(C2CCN(c3ncc(-c4ccc5c(c4)OCCCO5)s3)CC2)n1,9.72 µM (active),

SMILES,Potency,"activity change, negative = inhibition"
NC(=O)C1CCN(c2nc(-c3ccccc3Cl)cs2)CC1,,-10.1%
NC(=O)C1CCN(c2ncc(-c3ccc(Cl)cc3)s2)CC1,9.72 µM (active),
NC(=O)N1CCN(c2nc(-c3ccc(Br)cc3)cs2)CC1,,-14.2%
CC(C)Oc1cccc(-c2ccnc(N3CCC(C(N)=O)CC3)n2)c1,9.72 µM (active),
CN(C)c1cccc(-c2nnc(N3CCC(C(N)=O)CC3)s2)c1,6.14 µM (active),
CN(C)c1cccc(-c2ncc(F)c(N3CCC(C(N)=O)CC3)n2)c1,,-14.2%
O=C(C1CCN(c2nc(-c3ccc(Br)cc3)cs2)CC1)N1CCOCC1,,-15.1%
O=C(NCCCCc1ccccc1)C1CCN(c2nc(-c3ccc(Br)cc3)cs2)CC1,,-12.8%
CC(=O)C1CCN(c2ncc(-c3cccc(N(C)C)c3)s2)CC1,12.2 µM (active),
NC(=O)C1CCN(c2nnc(-c3ccc(Br)cc3)s2)CC1,12.2 µM (active),
CNC(=O)C1CCN(c2nc(-c3ccc(Br)cc3)cs2)CC1,,-20.8%
N#Cc1ccccc1-c1csc(N2CCC(C(N)=O)CC2)n1,,-5.52%
Cc1cccc(-c2csc(N3CCC(C(N)=O)CC3)n2)c1,,5.68%
CC(C)Oc1cccc(-c2cnc(N3CCC(C(N)=O)CC3)s2)c1,4.87 µM (active),
Cc1ccc(-c2nnc(N3CCC(C(N)=O)CC3)s2)cc1,6.14 µM (active),
NC(=O)C1CCN(c2nccc(-c3ccc(Br)cc3)n2)CC1,12.2 µM (active),
NC(=O)C1CCN(c2nc(-c3ccc(N)cc3)cs2)CC1,,7.68%
NC(=O)C1CCN(c2nc(-c3ccccc3[N+](=O)[O-])cs2)CC1,,15.1%
NC(=O)C1CCN(c2ncc(-c3ccc4c(c3)OCCCO4)s2)CC1,0.487 µM (active),
NC(=O)C1CCN(c2nc(-c3cccc([N+](=O)[O-])c3)cs2)CC1,,9.79%
